Assay outcomes deposited in PubChem BioAssay by National Center for Advancing Translational Sciences (NCATS).
The list is not random: actives were taken first. Their share in the collection is about 7.9%.
MARV entry inh: blocks Marburg virus binding to or entry into cells; Marburg virus pseudotyped entry inhibition, cell reporter; Potency, µM (titrated, usually from 37.8 µM), for the others: at the top dose activity change, negative = inhibition, usual class: inhibitors; 300,000 compounds, 1.8% hits; calls by dose curve; tested in HEK293 cells; further: potency means the concentration at half of the fitted maximal effect
HCV inhibitor: HCV inhibition; 340,000 compounds, 3.4% hits; Huh7.5.1 HCVcc-Cre infection, luciferase reporter, 44 h; Potency, µM (series often up to 41.8 µM), for the others: at the highest dose activity change, negative = inhibition, actives largely listed as inhibitors; active means well fitted inhibition curve with a large enough effect; inconclusive means small, poorly fitted or top-dose-only effect, or another doubt; inactive means no such curve, though single readings can be large or run the other way; further: potency means the concentration at half of the fitted maximal effect
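Luciferase read-out (15 sec integration) after a 15 min room-temperature substrate step quantifies HCVcc-Cre infection. Cells, 1,000 per well, had compound added 4 h post-plating, then virus at ~0.5 moi, and were cultured 44 h.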
FMDV inh: antivirals against foot and mouth disease virus; AID 1159524; 410,000 compounds, 1.2% hits; FMDV antiviral cell-based qHTS; Potency, µM (titrated, usually from 57.9 µM), inactives show top-dose activity change, negative = inhibition, actives largely listed as inhibitors; calls by dose curve; tested in HEK293T cells; further: read-out not given here; potency means the concentration at half of the fitted maximal effect; nearly all actives have a fitted effect of over 45% in size
Lassa entry inh: Lassa virus entry inhibition; 300,000 compounds, 1.2% hits; AID 540256; Potency, µM (top dose mostly 37.9 µM), inactives show top-dose activity change, negative = inhibition, hits mostly inhibitors; Lassa virus pseudotype entry inhibition, cell reporter; calls by dose curve; tested in HEK293 cells; further: potency means the concentration at half of the fitted maximal effect; nearly all actives have a fitted effect of over 50% in size
HCMV inh: human cytomegalovirus inhibition | HFF cells, HCMV-luciferase reporter, 72 h; stronger effect = lower value | activity change, negative = inhibition, % at 57.5 µM | 410,000 compounds, 4.5% hits | AID 1259415; in the data active means activity change below about -60%; inconclusive means no clear call, values can overlap the other calls; inactive means above about -39%
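Inhibition of viral replication was scored as loss of reporter luminescence in HFFs infected with HCMV-luciferase (MOI 1 PFU/cell) for 72 h; compounds tested at 2 doses, normalized to buffer and Salinomycin controls.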
* = called active by the depositor; ? = inconclusive; . = no result shown; ! = a repeat was not active; [ ] = dose if it differs, or a comment. On the % scale 0 is the no-effect control and ±100 the full control effect.

SMILES	MARV entry inh	HCV inhibitor	FMDV inh	Lassa entry inh	HCMV inh
Cc1cccc(C2c3[nH]c4ccccc4c3CCN2C(=O)c2nn(C)c(=O)c3ccccc23)n1 (centres undefined)	?	?	?	11.2µM*	85.0
O=C([C@H](c1ccccc1)N1CCOCC1)N1CCOCC1	28.6%[46.1 µM]	.	.	.	.
CC1CCN(c2ccc(-c3cccc(NC(=O)C(F)(F)F)c3)nn2)CC1	?	-19.6%	15.8µM*	2.24µM*	-4.1
CCN1c2ccccc2S(=O)(=O)c2ccccc21	14.1%[46.1 µM]	-20.4%	-19.4%	-29.6%[46.1 µM]	22.1
COc1ccc(/C=N/c2nc3ccccc3n2CCN2CCCCC2)cc1OC	-20.0%	-3.3%	-15.7%	?	-63.9*
CN(C)/C=N/c1ncc(C(=O)c2ccc(Cl)cc2Cl)s1	11.6%[46.1 µM]	?	-12.4%	-10.6%	-61.4*
COc1cc(OC)c(C(=O)Nc2cc(Cl)ccc2-n2cncn2)cc1OC	-3.4%[46.1 µM]	12.6µM*	-27.7%	-1.4%	28.3
CC(=O)N(C)c1ccc(N=Cc2cc3c(cc2[N+](=O)[O-])OCO3)cc1	7.4%[46.1 µM]	16.7%	-17.9%	-18.5%	-25.3
CC(=O)Oc1cc2c(C(=O)NCc3ccncc3)c(C)oc2c2ccccc12	.	11.2µM*	-6.3%	.	6.4
Oc1ccc2c3c1O[C@H]1c4[nH]c5c(c4C[C@@]4(O)[C@@H](C2)N(CC2CC2)CC[C@]314)C[C@]1(O)[C@H]2Cc3ccc(O)c4c3[C@@]1(CCN2CC1CC1)[C@@H]5O4	-27.9%	.	-18.6%	.	.
CCCOc1cccc(-c2nn(-c3ccccc3)cc2/C=C(\C#N)C(=O)NCCCn2ccnc2)c1	?	?	-9.0%	-13.9%	-19.3
Cn1c2ccccc2c2c(C(=O)N3CCN(c4cccc(Cl)c4)CC3)cn(C3CCCCC3)c(=O)c21	7.08µM*	.	-21.5%	?	?
Cc1ccc(C2c3[nH]c4ccccc4c3CCN2C(=O)CCC2CCCC2)cc1 (centres undefined)	.	.	-29.1%	?	-93.1*
CCCCOc1ccc(C(=O)NCCS(=O)(=O)N2CCN(c3ccccc3OC)CC2)cc1	.	.	14.1µM*	?	-25.9
C=C(C)C(O)CC/C(C)=C/Cc1c(O)ccc(C(=O)/C=C/c2ccc(O)cc2)c1O (centres undefined)	.	?	?	.	-67.5*
COc1ccc(CCNC(=O)c2ccc(Cl)c(S(=O)(=O)N3CCCC3)c2)cc1	.	11.2µM*	?	.	-73.6*
Cc1ccc(-n2nnc3c(=O)n(Cc4ccccc4C)cnc32)cc1	.	9.0%	-27.0%	.	4.7
COc1ccc(C(=O)C(C)OC(=O)c2cccc(S(=O)(=O)Nc3cc(Cl)c(OC)cc3OC)c2)cc1 (centres undefined)	7.08µM*	?	19.4%	?	.
CC(C)(C)c1ccc(OCCC(=O)Nc2cccc(S(=O)(=O)N3CCOCC3)c2)cc1	?	.	25.1µM*	?	.
CN(/N=C/c1ccc(O)cc1O)c1ncc(C(F)(F)F)cc1Cl	.	-27.8%	-23.1%	.	-74.4*
Cc1c(-c2cccc(Cl)c2)nc2ccccc2c1C(=O)OC/C(O)=C(\C#N)c1nc2ccccc2[nH]1	?	8.91µM*	-25.4%	3.8%	-81.8*
CC1CCN(c2ccc(-c3cccc(NC(=O)c4ccco4)c3)nn2)CC1	7.94µM*	?	-23.7%	2.51µM*	37.2
Cc1ccc(NC(=O)c2ccc(NCCc3ccccc3)c([N+](=O)[O-])c2)cc1F	-1.6%	?	-22.4%	?	17.9
O=C(COc1ccc(Cl)cc1)Nc1sc2c(c1C(=O)Nc1cccc(Cl)c1)CCCC2	.	.	-14.9%	5.1%[46.1 µM]	-37.7
COC(=O)C(NC(=O)c1ccco1)(Nc1nc(C2CC2)cs1)C(F)(F)F (centres undefined)	?	-11.6%	13.3%	-1.1%	-66.9*
SMILES	MARV entry inh	HCV inhibitor	FMDV inh	Lassa entry inh	HCMV inh
CCCCOc1cccc(C(=O)Nc2ccc(NC(=O)c3ccco3)cc2)c1	3.2%[46.1 µM]	5.2%	-8.3%	.	-77.7*
CCCN(CC(=O)Nc1ccccc1OC)C(=O)c1ccc2[nH]c3c(c2c1)CC(C)CC3 (centres undefined)	?	7.94µM*	?	?	-3.9
COc1cc(/C=N/NC(=O)CC2(C)OCCCO2)ccc1OCc1ccccc1	33.0%	?	6.8%	8.1%	?
CC(C)Cn1cc(NC(=O)NCc2ccccc2Cl)c2ccccc2c1=O	.	.	-19.5%	?	-9.2
CN(C)c1ccc(/C=N/NC(=O)c2ccccc2Cl)cc1	?	?	37.6%	?	-29.6
C[C@@H]1O[C@@H](O[C@H]2[C@H](O[C@H]3C[C@]4(C)C(C[C@@H](O)C5C([C@]6(C)CC[C@@H](C(C)(C)O)O6)CC[C@]54C)[C@@]4(C)CC[C@H](O)C(C)(C)C34)O[C@H](CO)[C@@H](O)[C@@H]2O)[C@H](O)[C@H](O)[C@H]1O (some centres undefined)	.	13.4%	-16.3%	.	-5.9
O=C(NCC1(N2CCCCC2)CCCCC1)c1ccc(-n2cc(NC(=O)c3cccnc3)cn2)cc1	.	.	-9.6%	.	.
CCOC(=O)N1CCN(C(=O)c2cc(S(=O)(=O)N3CCc4ccccc43)ccc2OC)CC1	-9.6%	?	32.3%	1.78µM*	-14.2
CCc1nn(CC(=O)NCc2cccc(OC)c2OC)c(=O)c2cc3occc3n12	27.0%[46.1 µM]	.	-17.2%	.	-24.6
C=CCn1c(SCc2ccc(C#N)cc2)nnc1-c1cccc(OC)c1	-19.6%[46.1 µM]	-2.1%	0.0%	-2.1%	-64.2*
CCOCCCn1c(SCC(=O)Nc2cccc(OC)c2)nc2ccccc2c1=O	.	?	-6.3%	-26.0%[46.1 µM]	-73.3*!
Cc1c(-c2cccc(NC(=O)c3ccco3)c2)nc2ncccn12	5.4%[46.1 µM]	?	-1.8%	9.4%	-76.0*
CCN1C(=NCc2ccc3c(c2)OCO3)NC(c2ccccc2)C(C(=O)OC)=C1C (centres undefined)	-18.1%[14.2 µM]	.	.	.	.
C[C@H](NC(=O)c1ncn(C)c1C(=O)N[C@@H](C)c1ccccc1)c1ccccc1	.	11.9%	-4.0%	.	27.9
CCc1noc(C)c1C(=O)Nc1nc(-c2ccccc2)c(C(C)=O)s1	.	9.6%	-1.5%	.	-31.2
Cc1cc(C)c(OCC(=O)N/N=C/c2ccc3c(c2)OCO3)c(C)c1	-16.0%	-10.4%	18.0%	-42.2%	-37.8
COCCNC(=O)c1ccc2c(c1)CCN2S(C)(=O)=O	-7.6%[46.1 µM]	13.9%	-4.6%	3.6%[46.1 µM]	-61.8*
Cc1ccc(S(=O)(=O)N2CCN(C)CC2)cc1[N+](=O)[O-]	1.5%	10.2%	-2.7%	24.1%	76.2
COc1ccccc1C(C)Nc1ccc(S(=O)(=O)N2CCN(C)CC2)cc1[N+](=O)[O-] (centres undefined)	.	11.2µM*	-13.1%	.	-9.5
N#Cc1c[nH]n2c(NC3CCCCC3)c(-c3ccc(F)cc3)nc12	6.8%[46.1 µM]	.	6.5%	7.0%[46.1 µM]	-11.2
O=C(NNC(=O)c1cccc(S(=O)(=O)N2CCc3ccccc32)c1)c1ccccc1	?	5.01µM*	0.0%	?	?
O=C(COc1ccc(S(=O)(=O)N2CCCC2)cc1)NCc1cccnc1	-0.4%[46.1 µM]	12.1%	17.8%	-0.1%	-5.0
Cc1ccccc1-n1c(C)cc(/C=C(\C#N)C(=O)NCC2CCCO2)c1C (centres undefined)	-39.6%	-17.0%	35.6%	14.6µM*	?
